Source: PubChem (NMMLSC)
MEKK3 PB1 HTS: modulators of MEKK3-MEK5 PB1 binding, primary screen, biochemical, wildtype MEKK3, multiplex bead flow cytometry, Alexa488-MEK5; Mitogen-activated protein kinase kinase kinase 3 (Homo sapiens), Q99759; 290,000 compounds, 1.4% hits; bead-based flow cytometry, Alexa488-MEK5 binding to MEKK3; actives lie on both sides; 0 = blocked by unlabeled MEK5, 100 = vehicle; AID 1529, 2009; binding response (% of control), % at 10 µM;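 active means binding response more than 3 SD above or below the average of its plate-row segment, actives on both sides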;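 further: Alexa488 bead fluorescence after subtracting the streptavidin-only scavenger bead signal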
GRK2 inh: compounds blocking aptamer binding on GRK2 – biochemical, human GRK2, bead flow cytometry, HTS, primary screen; Beta-adrenergic receptor kinase 1 (Homo sapiens), P25098; FAM-aptamer displacement from GRK2; inhibition of aptamer binding, % at 10 µM; 330,000 compounds, 0.59% hits;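 active means inhibition of aptamer binding above 40%, roughly 3 SD of noise, on plates passing a quality check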;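 further: median bead fluorescence of bound FAM aptamer so fluorescent compounds give negative values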
Target sequence (P25098 whole entry, looked up): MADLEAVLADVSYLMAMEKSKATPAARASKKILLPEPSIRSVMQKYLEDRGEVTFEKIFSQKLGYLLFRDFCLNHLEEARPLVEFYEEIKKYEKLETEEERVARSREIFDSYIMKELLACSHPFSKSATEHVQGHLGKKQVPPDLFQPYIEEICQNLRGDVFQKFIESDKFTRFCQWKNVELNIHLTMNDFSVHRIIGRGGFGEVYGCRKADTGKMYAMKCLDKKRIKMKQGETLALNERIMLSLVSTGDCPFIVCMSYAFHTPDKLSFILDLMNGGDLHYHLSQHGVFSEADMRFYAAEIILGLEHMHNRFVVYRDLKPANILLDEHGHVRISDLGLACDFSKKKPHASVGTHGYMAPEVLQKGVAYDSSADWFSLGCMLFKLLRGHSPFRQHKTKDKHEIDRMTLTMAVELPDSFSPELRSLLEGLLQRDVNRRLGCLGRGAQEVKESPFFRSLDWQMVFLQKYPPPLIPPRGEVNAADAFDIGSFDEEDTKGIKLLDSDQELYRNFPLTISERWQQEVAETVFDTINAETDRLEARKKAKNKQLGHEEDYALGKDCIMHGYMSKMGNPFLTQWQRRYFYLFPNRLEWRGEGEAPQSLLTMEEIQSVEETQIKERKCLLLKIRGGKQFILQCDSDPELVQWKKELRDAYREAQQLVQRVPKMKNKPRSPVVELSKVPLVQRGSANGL
MEKK2mut PB1 HTS: MEK5 binding signal on mutant MEKK2 PB1, primary screen, biochemical, multiplex bead flow cytometry, Alexa488-MEK5 | Alexa488-MEK5 binding to MEKK2 mutant | percent response, % at 10 µM | 290,000 compounds, 0.35% hits; in the data active means percent response above about 24%, passing the limit was not always enough
MEKK2 WT-MEK5: modulators of MEK5 binding to wildtype MEKK2, primary screen, biochemical, multiplex bead flow cytometry, Alexa488-MEK5. Mitogen-activated protein kinase kinase kinase 2 (Homo sapiens), Q9Y2U5. Alexa488-MEK5 binding to MEKK2 WT; actives lie on both sides. binding response (% of control), % at 10 µM. 290,000 compounds, 1.1% hits. AID 1531, 2009; in the data active means binding response below about 67% or above about 130%
GRK2 inh confirm: GRK2 aptamer-displacing inhibitors, retest, confirmation, biochemical, cherry pick 1, bead flow cytometry. shares compounds with GRK2 inh. aptamer displacement, % at 10 µM. 2,000 compounds, 4% hits. bead-bound GRK2, FAM-aptamer displacement;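 active means aptamer displacement above 40%, near three times the noise of non-fluorescent compounds, on plates passing quality checks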;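 further: negative values mostly reflect intrinsic compound fluorescence rather than true enhancement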
Aptamer quench SP: quenches fluorescent RNA aptamer, GRK2 hit artifact | shares compounds with GRK2 inh | Carboxyfluorescein RNA aptamer on beads, flow cytometry quenching; hits give low values | fluorescence response (% of DMSO), % at 10 µM | 2,000 tested, under 10 active | AID 504580;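 active means compounds that quench the bead-bound fluorescent RNA probe, cutting fluorescence to under half of the solvent control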;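 further: counterscreen run without GRK2 so only probe quenching by compound is measured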
GRK2 confirm 2: GRK2 aptamer-displacing inhibitors, hit retest, confirmation, biochemical, cherry pick 2, bead flow cytometry | shares compounds with GRK2 inh | bead-bound GRK2, FAM-aptamer displacement | inhibition of aptamer binding, % at 10 µM | 360 tested, under 10 active;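 active means inhibition of aptamer binding above 40%, about triple the noise seen with nonglowing compounds, on plates passing quality control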;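 further: negative values mostly come from compounds that fluoresce themselves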
FAM quench CP2: counter-screen for GRK2 binding hits: quenchers of fluorescent RNA aptamer. 360 tested, under 10 active. carboxyfluorescein RNA aptamer beads, flow cytometry quenching; hits give low values. shares compounds with GRK2 inh. AID 588494. fluorescence response vs DMSO, % at 10 µM;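 active means response vs DMSO under 50%, meaning signal dropped by over half, treated as fluorescence quencher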;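 further: labelled aptamer on streptavidin beads without GRK2 as a quench counter-screen; 100% = bead fluorescence of DMSO wells and lower means quenching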
The depositor's hits bear a star; nt = not tested or not shown. Rows were chosen to be rich in hits. Some 2.5% of all compounds tested hit in one or more screens of this group.

SMILES | MEKK3 PB1 HTS | GRK2 inh | MEKK2mut PB1 HTS | MEKK2 WT-MEK5 | GRK2 inh confirm | Aptamer quench SP | others
Nc1nnc(SCC(=O)Nc2sc3c(c2C(=O)c2ccccc2)CCCC3)s1 | 102.0 | 0.0 | -1.0 | 98.0 | nt | nt
CC(=O)N(c1ccccc1)c1ccc([N+](=O)[O-])cc1[N+](=O)[O-] | 105.0 | 1.0 | 1.0 | 100.0 | nt | nt | GRK2 confirm 2=-17.5;FAM quench CP2=100.0
Cc1nn(CC(=O)N(C)Cc2ccc(F)cc2)c(C)c1[N+](=O)[O-] | 113.0 | 100.0* | -1.0 | 103.0 | nt | nt | GRK2 confirm 2=7.4;FAM quench CP2=102.0
COc1ccc(Cc2nnc(SC)[nH]c2=O)cc1OC | 107.0 | 51.0* | 3.0 | 108.0 | -1.3 | 98.2
CS(=O)(=O)c1cccc(C(=O)Nc2nnc(C3=COCCO3)o2)c1 | nt | 3.0 | nt | nt | nt | nt
O=C(O)CN1CCN(Cc2cccc(Cl)c2)C1=O | 95.0 | 4.0 | -2.0 | 97.0 | nt | nt
CC(=O)N/C(=C\c1ccccc1)C(=O)NCc1ccc2c(c1)OCO2 | 105.0 | 64.0* | 2.0 | 104.0 | 1.0 | 97.0
CCn1c(=O)n(CC(=O)NCC2CCCO2)c(=O)c2c3c(sc21)CCCC3 (stereo not drawn) | 102.0 | 0.0 | 0.0 | 102.0 | nt | nt
CC(Oc1ccccc1)c1ccnn1S(C)(=O)=O (stereo not drawn) | 107.0 | 38.0 | 7.0 | 113.0 | 0.8 | 97.9
CCCn1c(=O)c2sccc2n2c(CCCC(=O)NCc3ccco3)nnc12 | 101.0 | 70.0* | 4.0 | 98.0 | 13.2 | 99.9
CCOc1ccc(NC(=O)CN(C)C(=O)COc2cccc3c2OC(C)(C)C3)cc1OCC | nt | 98.0* | nt | nt | 0.3 | 96.1
Cc1nonc1-c1csc(N)n1 | 100.0 | 1.0 | -2.0 | 99.0 | nt | nt
Cc1cccc(N2CC(C(=O)Nc3ccc(S(=O)(=O)N4CCOCC4)cc3)CC2=O)c1C (stereo not drawn) | 104.0 | 2.0 | 2.0 | 100.0 | nt | nt
CC(/C=N/n1c(-c2ccccn2)n[nH]c1=S)=C\c1ccccc1 | 100.0 | nt | 5.0 | 103.0 | nt | nt
O=C(O)c1cc(O)c2c(c1)[C@H]([C@H]1c3cc(C(=O)O)cc(O)c3C(=O)c3c(O[C@@H]4O[C@H](CO)[C@@H](O)[C@H](O)[C@H]4O)cccc31)c1cccc(OC3O[C@H](CO)[C@@H](O)[C@H](O)[C@H]3O)c1C2=O (stereo partly drawn) | nt | 99.0* | nt | nt | 30.3 | 95.2
O=C(Nc1cc(Cl)ccc1N1CCOCC1)c1ccc(N2CCCCC2)c([N+](=O)[O-])c1 | nt | 42.0* | nt | nt | nt | nt | GRK2 confirm 2=-10.7;FAM quench CP2=106.0
CC(=O)Oc1cccc(/C=C2\Sc3ccccc3C2=O)c1 | 98.0 | 6.0 | -4.0 | 97.0 | nt | nt
COc1cc2[nH]c(=S)nc(NCCCOC(C)C)c2cc1OC | 101.0 | 0.0 | 1.0 | 99.0 | nt | nt
C[C@H]1CCC2[C@](C)(CO)[C@@H](O)CC[C@]2(C)[C@@]12CCC(CO)(CCO)O2 (stereo partly drawn) | 107.0 | 44.0* | 6.0 | 108.0 | nt | nt | GRK2 confirm 2=13.6;FAM quench CP2=102.0
O=C(CSCc1ccccc1)N=Nc1c(O)[nH]c2ccccc12 | 103.0 | 1.0 | -1.0 | 102.0 | nt | nt
Cc1ccc(-c2cnc3ccccc3n2)cc1C | 101.0 | 0.0 | 2.0 | 101.0 | 2.0 | 101.0
O=C(NCCSc1ccc(Cl)cc1)c1ccc(CN2CCOCC2)cc1 | 106.0 | 1.0 | 4.0 | 108.0 | nt | nt
Cc1cccc2cc(C#N)c(SCC(=O)N3CC(=O)Nc4ccccc43)nc12 | 100.0 | 57.0* | -3.0 | 93.0 | 1.3 | 100.1
C=CCn1c(SC(CCO)C(=O)NCc2ccco2)nc2sc3c(c2c1=O)CCC3 (stereo not drawn) | 102.0 | 1.0 | 3.0 | 100.0 | nt | nt | GRK2 confirm 2=12.7;FAM quench CP2=101.0
Cc1oc(C(=O)O)cc1COc1ccc2c3c(c(=O)oc2c1C)CCC3 | 105.0 | 73.0* | 6.0 | 109.0 | 7.5 | 104.5
SMILES | MEKK3 PB1 HTS | GRK2 inh | MEKK2mut PB1 HTS | MEKK2 WT-MEK5 | GRK2 inh confirm | Aptamer quench SP | others
COc1cc(/C=N/NC(=O)c2ccc3c(c2)OCO3)ccc1O | 95.0 | 4.0 | -1.0 | 97.0 | nt | nt
CN(C)c1ccc(/C=C/c2nc3ccccc3c(=O)n2-c2ccc(C(=O)O)cc2)cc1 | 105.0 | 7.0 | 5.0 | 101.0 | -3.6 | 102.2
COc1cc(NC(=O)c2csc(-c3ccncc3)n2)cc(C(=O)Nc2cccc(C(F)(F)F)c2)c1 | 87.0 | 1.0 | 5.0 | 88.0 | -2.1 | 98.3
O=C(NCc1ccccc1)C(=O)NCC1OCCN1C(=O)c1ccc(Cl)cc1 (stereo not drawn) | 100.0 | 2.0 | -2.0 | 98.0 | nt | nt
COc1ccc(/C=C/C(=O)N2CCN(S(=O)(=O)c3ccccc3)CC2)cc1OC | 98.0 | 0.0 | -3.0 | 89.0 | nt | nt
CC1CCC2(CC1)NC(=O)N(CC(=O)NCc1cccs1)C2=O (stereo not drawn) | 123.0 | 3.0 | 3.0 | 99.0 | nt | nt
CC(C)OP(=O)(c1ccc(N(C)C)cc1)C(O)c1c(Cl)cccc1Cl (stereo not drawn) | 106.0 | 2.0 | 3.0 | 104.0 | nt | nt
COc1ccc(C)cc1Nc1n[n+](-c2ccccc2)c(-c2c(OC)ccc3ccccc23)s1 | nt | 0.0 | nt | nt | nt | nt
CC1=C(C(=O)OC(C)C)C(c2cccs2)NC(=O)N1 (stereo not drawn) | 102.0 | 1.0 | 3.0 | 99.0 | nt | nt
COc1ccc(/C=C/C(=O)N2CCN(c3ccccn3)CC2)cc1OC | 106.0 | 53.0* | 3.0 | 104.0 | -0.4 | 100.2
Cn1c(=O)c2cc(S(=O)(=O)NCCC(=O)N3CC=C(c4ccccc4)CC3)ccc2n(C)c1=O | 98.0 | 0.0 | 2.0 | 99.0 | nt | nt
COc1ccc(CCNCCN2CCOCC2)cc1 | 102.0 | 1.0 | 7.0 | 109.0 | nt | nt
COC(=O)c1cn(NC(=O)COc2ccc(Cl)cc2)c(=O)c2ccccc12 | 98.0 | 0.0 | -1.0 | 98.0 | nt | nt
O=[N+]([O-])c1ccc(N2CCN(c3ccc(Cl)nn3)CC2)cc1NC1CC1 | 97.0 | 64.0* | 1.0 | 96.0 | -0.8 | 98.6
CCCn1c(=O)c2sccc2n2c(CCCC(=O)NCc3cccnc3)nnc12 | 102.0 | 0.0 | 2.0 | 104.0 | nt | nt
CN1CCc2c(sc3c2c(=O)n(-c2ccccc2)c2nncn32)C1 | 107.0 | 2.0 | 4.0 | 104.0 | nt | nt
COc1ccc(Nc2ccccc2N)cc1 | 97.0 | 0.0 | 3.0 | 97.0 | nt | nt
